# Structures can show the parent of a compound that is named as a salt. The full ranking holds about 1,500 compounds; the median of “Excess HSA synergy score (sum over dose matrix of excess over highest single agent)” is about 43, and the lowest 2% start at about -900. The full list was thinned out, with the lowest values kept by preference.
# Test system: PEO-1
# Assay: Excess HSA synergy score (sum over dose matrix of excess over highest single agent) (score (summed % response)); higher = less synergy / more antagonism (negative = synergy)
# Conditions: 72 h, read-out: viability/apoptosis luminescence (CellTiter-Glo or Caspase3-Glo / not stated per table)
# [1] = matrix design: 6x6, 5-fold dilutions (primary screen)
# [2] = matrix design: 10x10, 9-step dilutions (confirmatory)
SMILES,Excess HSA synergy score [1],Excess HSA synergy score [2]
Cc1[nH]c2ccccc2c1CCNCc1ccc(/C=C/C(=O)NO)cc1 [Panobinostat] + CC[C@H](NC(=O)[C@H](C)NC)C(=O)N1C[C@@H](O)C[C@H]1Cc1c(-c2[nH]c3cc(F)ccc3c2C[C@@H]2C[C@H](O)CN2C(=O)[C@H](CC)NC(=O)[C@H](C)NC)[nH]c2cc(F)ccc12 [Birinapant],-159,-1360
Cc1ccc(NC(=O)c2ccc(CN3CCN(C)CC3)cc2)cc1Nc1nccc(-c2cccnc2)n1 [Imatinib] + CC[C@H](NC(=O)[C@H](C)NC)C(=O)N1C[C@@H](O)C[C@H]1Cc1c(-c2[nH]c3cc(F)ccc3c2C[C@@H]2C[C@H](O)CN2C(=O)[C@H](CC)NC(=O)[C@H](C)NC)[nH]c2cc(F)ccc12 [Birinapant],-103,–
CO/N=C(\C(=O)N[C@@H]1C(=O)N2C(C(=O)O)=C(Cn3ccc(=N)n3CCO)CS[C@H]12)c1csc(N)n1 [Cefoselis sulfate] + CC[C@H](NC(=O)[C@H](C)NC)C(=O)N1C[C@@H](O)C[C@H]1Cc1c(-c2[nH]c3cc(F)ccc3c2C[C@@H]2C[C@H](O)CN2C(=O)[C@H](CC)NC(=O)[C@H](C)NC)[nH]c2cc(F)ccc12 [Birinapant],200,–
CCCCCCCCc1ccc(CCC(N)(CO)CO)cc1 [Fingolimod hydrochloride] + CC[C@H](NC(=O)[C@H](C)NC)C(=O)N1C[C@@H](O)C[C@H]1Cc1c(-c2[nH]c3cc(F)ccc3c2C[C@@H]2C[C@H](O)CN2C(=O)[C@H](CC)NC(=O)[C@H](C)NC)[nH]c2cc(F)ccc12 [Birinapant],-38.3,–
N#CC(=Cc1ccc(O)c(O)c1)C(=O)NCc1ccccc1 [Tyrphostin B42] + CC[C@H](NC(=O)[C@H](C)NC)C(=O)N1C[C@@H](O)C[C@H]1Cc1c(-c2[nH]c3cc(F)ccc3c2C[C@@H]2C[C@H](O)CN2C(=O)[C@H](CC)NC(=O)[C@H](C)NC)[nH]c2cc(F)ccc12 [Birinapant],83.7,–
CC(C)N(CC[C@H](c1ccccc1)c1cc(CO)ccc1O)C(C)C + CC[C@H](NC(=O)[C@H](C)NC)C(=O)N1C[C@@H](O)C[C@H]1Cc1c(-c2[nH]c3cc(F)ccc3c2C[C@@H]2C[C@H](O)CN2C(=O)[C@H](CC)NC(=O)[C@H](C)NC)[nH]c2cc(F)ccc12 [Birinapant],309,–
O=C(/C=C/c1cccc(S(=O)(=O)Nc2ccccc2)c1)NO [Belinostat] + CC[C@H](NC(=O)[C@H](C)NC)C(=O)N1C[C@@H](O)C[C@H]1Cc1c(-c2[nH]c3cc(F)ccc3c2C[C@@H]2C[C@H](O)CN2C(=O)[C@H](CC)NC(=O)[C@H](C)NC)[nH]c2cc(F)ccc12 [Birinapant],-26.7,–
O=C(/C=C/c1ccc(CN(CCO)CCc2c[nH]c3ccccc23)cc1)NO [Dacinostat] + CC[C@H](NC(=O)[C@H](C)NC)C(=O)N1C[C@@H](O)C[C@H]1Cc1c(-c2[nH]c3cc(F)ccc3c2C[C@@H]2C[C@H](O)CN2C(=O)[C@H](CC)NC(=O)[C@H](C)NC)[nH]c2cc(F)ccc12 [Birinapant],-67.4,–
COc1ccc(-c2cc3c(C)nc(N)nc3n([C@H]3CC[C@H](OCCO)CC3)c2=O)cn1 + CC[C@H](NC(=O)[C@H](C)NC)C(=O)N1C[C@@H](O)C[C@H]1Cc1c(-c2[nH]c3cc(F)ccc3c2C[C@@H]2C[C@H](O)CN2C(=O)[C@H](CC)NC(=O)[C@H](C)NC)[nH]c2cc(F)ccc12 [Birinapant],-32.5,–
CC(/C=C1\SC(=S)N(CC(=O)O)C1=O)=C\c1ccccc1 [Epalrestat] + CC[C@H](NC(=O)[C@H](C)NC)C(=O)N1C[C@@H](O)C[C@H]1Cc1c(-c2[nH]c3cc(F)ccc3c2C[C@@H]2C[C@H](O)CN2C(=O)[C@H](CC)NC(=O)[C@H](C)NC)[nH]c2cc(F)ccc12 [Birinapant],114,–
Nc1ccccc1NC(=O)c1ccc(CNc2nccc(-c3cccnc3)n2)cc1 [Mocetinostat] + CC[C@H](NC(=O)[C@H](C)NC)C(=O)N1C[C@@H](O)C[C@H]1Cc1c(-c2[nH]c3cc(F)ccc3c2C[C@@H]2C[C@H](O)CN2C(=O)[C@H](CC)NC(=O)[C@H](C)NC)[nH]c2cc(F)ccc12 [Birinapant],-263,-1360
O=C(/C=C/c1cccnc1)NCCCCC1CCN(C(=O)c2ccccc2)CC1 [Daporinad] + CC[C@H](NC(=O)[C@H](C)NC)C(=O)N1C[C@@H](O)C[C@H]1Cc1c(-c2[nH]c3cc(F)ccc3c2C[C@@H]2C[C@H](O)CN2C(=O)[C@H](CC)NC(=O)[C@H](C)NC)[nH]c2cc(F)ccc12 [Birinapant],312,–
Nc1ccccc1NC(=O)c1ccc(CNC(=O)OCc2cccnc2)cc1 [Entinostat] + CC[C@H](NC(=O)[C@H](C)NC)C(=O)N1C[C@@H](O)C[C@H]1Cc1c(-c2[nH]c3cc(F)ccc3c2C[C@@H]2C[C@H](O)CN2C(=O)[C@H](CC)NC(=O)[C@H](C)NC)[nH]c2cc(F)ccc12 [Birinapant],-296,–
C/C=C/C[C@@H](C)C(=O)[C@H]1C(=O)N[C@@H](C(C)C)C(=O)N(C)CC(=O)N(C)[C@@H](CC(C)C)C(=O)N[C@@H](C(C)C)C(=O)N(C)[C@@H](CC(C)C)C(=O)N[C@@H](C)C(=O)N[C@H](C)C(=O)N(C)[C@@H](CC(C)C)C(=O)N(C)[C@@H](CC(C)C)C(=O)N(C)[C@@H](C(C)C)C(=O)N1C [Valspodar] + CC[C@H](NC(=O)[C@H](C)NC)C(=O)N1C[C@@H](O)C[C@H]1Cc1c(-c2[nH]c3cc(F)ccc3c2C[C@@H]2C[C@H](O)CN2C(=O)[C@H](CC)NC(=O)[C@H](C)NC)[nH]c2cc(F)ccc12 [Birinapant],173,–
CC[C@]12C=CCN3CC[C@@]4(c5cc([C@@]6(C(=O)OC)C[C@@H]7C[C@@H](C(C)(F)F)CN(Cc8c6[nH]c6ccccc86)C7)c(OC)cc5N(C)[C@H]4[C@@](O)(C(=O)OC)[C@@H]1OC(C)=O)[C@@H]32 [Vinflunine] + CC[C@H](NC(=O)[C@H](C)NC)C(=O)N1C[C@@H](O)C[C@H]1Cc1c(-c2[nH]c3cc(F)ccc3c2C[C@@H]2C[C@H](O)CN2C(=O)[C@H](CC)NC(=O)[C@H](C)NC)[nH]c2cc(F)ccc12 [Birinapant],-106,-752
